From PubChem BioAssay AID1159580 (chemical genetic matrix, 2015)
Values joined by “and” are separate entries in the source; they are usually repeats but may differ in a detail not shown here. Identical values can stand only once. Screen size: about 5,500 compounds; about 2,000 (36%) were called active. Not shown: some 18% with an inconclusive outcome. Cut-off read from the data, not from the text of the source: active = normalized growth mostly below about 0.91 (no sharp cut-off); inconclusive = no clear call, values can overlap the other calls; inactive = mostly above about 0.92. The list shows a part of the results.

Assay: chemical genetic growth profiling, strain panel (AID 1159580);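 note: tested at 20 µM; growth read once vehicle control cultures reached saturation at 30 °C; 1 = growth at the plate median or of vehicle wells; lower values mean less growth of the strain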
Settings: S. cerevisiae deletion strains, growth OD

Measured: normalized growth

CC(C)C(C)/C=C/C(C)C1CCC2C3=CC=C4CC(O)CCC4(C)C3CCC21C (configuration not stated)
active: locus YAL026C, strain drs2, hits give low values 0.856 | locus YBR009C, strain hhf1, hits give low values 0.893 | locus YBR021W, strain FUR4, hits give low values 0.814 | locus YDL134C, strain PPH21, hits give low values 0.86 | locus YDR137W, strain rgp1, hits give low values 0.819 | locus YDR162C, strain NBP2, hits give low values 0.732 | locus YDR392W, strain spt3, hits give low values 0.635 | locus YDR502C, strain sam2, hits give low values 0.917 | locus YGL078C, strain dbp3, hits give low values 0.908 | locus YGL248W, strain PDE1, hits give low values 0.862 | locus YGL253W, strain hxk2, hits give low values 0.861 | locus YJL095W, strain BCK1 (second series), hits give low values 0.898 | locus YJL164C, strain tpk1, hits give low values 0.905 | locus YJL166W, strain qcr8, hits give low values 0.86 | locus YLR262C, strain YPT6 (second series), hits give low values 0.727 | locus YLR330W, strain CHS5, hits give low values 0.844 | locus YLR418C, strain cdc73, hits give low values 0.666 | locus YNL071W, strain lat1, hits give low values 0.773 | locus YNL307C, strain MCK1, hits give low values 0.774 | locus YOR270C, strain vph1, hits give low values 0.681 | locus YPR163C, strain tif3, hits give low values 0.828
inactive: locus YAL013W, strain DEP1, hits give low values 0.935 | locus YAL021C, strain ccr4, hits give low values 1 | locus YAL030W, strain snc1, hits give low values 0.995 | locus YBL061C, strain skt5, hits give low values 0.996 | locus YBR023C, strain chs3, hits give low values 0.992 | locus YBR171W, strain sec66, hits give low values 1.01 | locus YBR229C, strain ROT2, hits give low values 1.01 | locus YBR231C, strain swc5, hits give low values 1 | locus YBR279W, strain paf1, hits give low values 1 | locus YCL011C, strain gbp2, hits give low values 0.974 | locus YCL016C, strain dcc1, hits give low values 1.01 | locus YCL029C, strain bik1, hits give low values 0.996 | locus YCL061C, strain MRC1, hits give low values 1.01 | locus YCL069W, strain vba3, hits give low values 1.01 | locus YCR088W, strain abp1, hits give low values 1.01 | locus YDL005C, strain med2, hits give low values 0.996 | locus YDL035C, strain GPR1, hits give low values 0.943 | locus YDL040C, strain nat1, hits give low values 1.01 | locus YDL074C, strain BRE1, hits give low values 0.848 | locus YDL101C, strain DUN1, hits give low values 0.965 | locus YDL185W, strain tfp1, hits give low values 1.01 | locus YDL192W, strain arf1, hits give low values 0.959 | locus YDR001C, strain nth1, hits give low values 1.01 | locus YDR069C, strain doa4, hits give low values 0.957 | locus YDR101C, strain arx1, hits give low values 1.02 | locus YDR159W, strain sac3, hits give low values 0.935 | locus YDR195W, strain ref2 1.08 | locus YDR297W, strain sur2, hits give low values 0.993 | locus YDR318W, strain mcm21, hits give low values 0.958 | locus YDR334W, strain swr1, hits give low values 1.01 | locus YDR335W, strain msn5, hits give low values 0.958 | locus YDR388W, hits give low values 1 | locus YEL003W, strain gim4, hits give low values 0.986 | locus YEL037C, strain rad23, hits give low values 0.989 | locus YEL061C, strain CIN8 (second series), hits give low values 1 | locus YER015W, strain faa2, hits give low values 1.01 | locus YER016W, strain bim1, hits give low values 0.987 | locus YER110C, hits give low values 0.996 | locus YER111C, strain swi4, hits give low values 0.982 | locus YER155C, strain BEM2 (second series), hits give low values 0.968 | locus YER155C, strain BEM2, hits give low values 0.975 | locus YER167W, strain BCK2, hits give low values 1.01 | locus YFR010W, strain ubp6, hits give low values 0.992 | locus YGL086W, strain mad1, hits give low values 0.962 | locus YGL167C, strain pmr1, hits give low values 0.998 | locus YGL173C, strain kem1, hits give low values 0.99 | locus YGL227W, strain vid30, hits give low values 0.995 | locus YGL240W, strain doc1, hits give low values 0.928 | locus YGR135W, strain pre9, hits give low values 0.928 | locus YGR229C, strain SMI1, hits give low values 0.831 | locus YGR252W, strain gcn5, hits give low values 0.798 | locus YHR013C, strain ard1, hits give low values 0.972 | locus YHR027C, strain rpn1, hits give low values 0.999 | locus YHR030C, strain SLT2, hits give low values 0.964 and 1.01 | locus YHR079C, strain IRE1 (second series), hits give low values 0.998 | locus YHR079C, strain IRE1, hits give low values 1.01 | locus YHR094C, strain hxt1, hits give low values 1.01 | locus YHR129C, strain ARP1, hits give low values 0.962 | locus YHR142W, strain chs7, hits give low values 0.884 | locus YHR200W, strain rpn10, hits give low values 0.994 | locus YIL066C, strain RNR3, hits give low values 0.97 | locus YIL073C, strain SPO22, hits give low values 0.863 | locus YIL125W, strain kgd1, hits give low values 1.03 | locus YIR030C, strain dcg1, hits give low values 1.01 | locus YJL092W, strain hpr5, hits give low values 1.01 | locus YJL095W, strain BCK1, hits give low values 0.835 and 1.02 | locus YJL115W, strain asf1, hits give low values 1.01 | locus YJL129C, strain trk1, hits give low values 0.978 | locus YJL134W, strain LCB3, hits give low values 1.01 | locus YJL154C, strain vps35, hits give low values 1.01 | locus YJL168C, strain set2, hits give low values 1.02 | locus YJL187C, strain SWE1 (second series), hits give low values 0.936 | locus YJL187C, strain SWE1, hits give low values 0.989 | locus YJR043C, strain POL32, hits give low values 1.03 | locus YJR066W, strain TOR1, hits give low values 0.921 | locus YJR075W, strain HOC1, hits give low values 0.978 | locus YKL009W, strain mrt4, hits give low values 0.926 | locus YKL068W, hits give low values 1.01 | locus YKL085W, strain MDH1 (second series), hits give low values 1 | locus YKL085W, strain MDH1, hits give low values 1 | locus YKL160W, strain elf1, hits give low values 0.989 | locus YKR001C, strain vps1, hits give low values 0.9 | locus YKR026C, strain gcn3, hits give low values 0.99 | locus YKR091W, strain srl3, hits give low values 0.998 | locus YLL001W, strain dnm1, hits give low values 0.96 | locus YLL026W, hits give low values 0.984 | locus YLL041C, strain sdh2, hits give low values 1.01 | locus YLR027C, strain aat2, hits give low values 0.972 | locus YLR039C, strain RIC1, hits give low values 0.806 | locus YLR058C, strain SHM2, hits give low values 0.946 | locus YLR102C, strain apc9, hits give low values 1.02 | locus YLR113W, strain HOG1, hits give low values 1 | locus YLR221C, strain rsa3, hits give low values 0.938 | locus YLR258W, strain gsy2, hits give low values 0.959 | locus YLR262C, strain YPT6, hits give low values 0.801 | locus YLR268W, strain sec22, hits give low values 0.968 | locus YLR320W, strain mms22, hits give low values 0.929 | locus YLR342W, strain FKS1, hits give low values 0.997 | locus YLR357W, strain rsc2, hits give low values 1.01 | locus YLR370C, strain arc18, hits give low values 0.989 | locus YLR371W, strain rom2, hits give low values 1.05 | locus YLR384C, strain iki3, hits give low values 0.988 | locus YML016C, strain PPZ1, hits give low values 0.973 | locus YML032C, strain rad52, hits give low values 0.973 | locus YML120C, strain ndi1, hits give low values 0.985 | locus YML124C, strain tub3, hits give low values 1 | locus YMR058W, strain fet3, hits give low values 0.956 | locus YMR078C, strain ctf18, hits give low values 1 | locus YMR125W, strain sto1, hits give low values 1.01 | locus YMR205C, strain PFK2, hits give low values 0.937 | locus YMR223W, strain ubp8, hits give low values 0.941 | locus YMR231W, strain pep5, hits give low values 0.998 | locus YMR307W, strain GAS1, hits give low values 0.797 | locus YNL067W, strain RPL9B, hits give low values 0.924 | locus YNL128W, strain TEP1, hits give low values 0.994 | locus YNL153C, strain GIM3, hits give low values 0.966 | locus YNL183C, strain NPR1, hits give low values 0.951 | locus YNL209W, strain ssb2, hits give low values 1 | locus YNL233W, strain BNI4, hits give low values 0.887 | locus YNL248C, strain rpa49, hits give low values 0.939 | locus YNL250W, strain rad50, hits give low values 0.952 | locus YNL271C, strain bni1, hits give low values 0.979 | locus YNL298W, strain CLA4, hits give low values 0.977 | locus YNL322C, strain KRE1 (second series), hits give low values 0.996 | locus YNR049C, strain mso1, hits give low values 0.998 | locus YNR052C, strain pop2, hits give low values 0.952 | locus YOL012C, strain htz1 1.19 | locus YOL147C, strain pex11, hits give low values 0.996 | locus YOR001W, strain rrp6, hits give low values 0.996 | locus YOR061W, strain CKA2, hits give low values 0.933 | locus YOR069W, strain VPS5, hits give low values 0.98 | locus YOR070C, strain gyp1, hits give low values 0.976 | locus YOR080W, strain dia2, hits give low values 1.02 | locus YOR083W, strain WHI5, hits give low values 0.991 | locus YOR106W, strain vam3, hits give low values 0.889 | locus YOR136W, strain idh2, hits give low values 0.962 | locus YOR144C, strain elg1, hits give low values 1 | locus YOR184W, strain ser1, hits give low values 0.952 | locus YOR231W, strain MKK1, hits give low values 0.995 | locus YOR265W, strain rbl2, hits give low values 1.01 | locus YOR290C, strain snf2, hits give low values 0.929 | locus YOR316C, strain cot1, hits give low values 1 | locus YPL051W, strain arl3, hits give low values 0.995 | locus YPL078C, strain atp4, hits give low values 0.957 | locus YPL106C, strain sse1, hits give low values 1.12 | locus YPL240C, strain hsp82, hits give low values 1.01 | locus YPL256C, strain CLN2, hits give low values 1.02 | locus YPR119W, strain clb2, hits give low values 1.02 | locus YPR141C, strain kar3, hits give low values 1.01 | locus YPR167C, strain met16, hits give low values 0.956 | strain wtn01, hits give low values 0.969
